Data: PMC5540273 (PLoS ONE, 2017)

Each compound was assayed on PRKX. Settings: concentration: 1 μM,replicates: in singlicate; n = 1.
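Further: KINOMEscan kinase panel screen.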

| Compound | %Inh [%] |
| --- | --- |
| COC(=O)c1cccc(NC(=O)NC2CCN(c3ccnc(Nc4cc(OC)c(OC)c(OC)c4)n3)C2)c1 (stereo not shown) [GSK1379767] | 5 |
| Cc1n[nH]c2cc(Nc3ccnc(Nc4cccc(CN5CCOCC5)c4)n3)ccc12 [GW682569] | 0 |
| O=C(Nc1cccc(C(F)(F)F)c1)c1cccc(Oc2ccc3nccn3n2)c1 | 17 |
| C[C@@H]1CNc2c(sc3ccc4nc(-c5ccc(O)cc5)ccc4c23)C(=O)N1 | 0 |
| O=C(Nc1n[nH]c2cc(-c3ccco3)ccc12)C1CC1 [SB-737447] | 0 |
| Cn1cc(-c2cccc3c(N)c(C(N)=O)nnc23)cn1 | 3 |
| OCCn1cc(-c2cnc3nnn(Cc4ccc5ncccc5c4)c3n2)cn1 | 0 |
| Cl.c1ccc(Oc2ccc(Nc3ccnc4cc(-c5ccc(CN6CCNCC6)o5)ccc34)cc2)nc1 [GW567142] | 20 |
| CS(=O)c1ccc(-c2coc3ccc(-c4n[nH]c(=O)o4)cc23)cc1 (stereo not shown) | 0 |
| CS(=O)(=O)Nc1ccc(-c2ccnc3[nH]ccc23)cc1 [GSK993273] | 42 |
| COC(=O)Nc1nc2cc(Oc3ccc(NC(=O)Nc4cc(C(F)(F)F)ccc4Cl)cc3)ccc2[nH]1.Cl [GW697465] | 15 |
| O=C(Nc1ccc(Oc2ccc3nc(NC(=O)C4CC4)cn3n2)c(F)c1)c1cccn(-c2ccccc2)c1=O | 0 |
| CCNCC(Cc1ccccc1)NC(=O)c1cc(Br)c(-c2ccnc3[nH]ccc23)s1.Cl.Cl (stereo not shown) [GSK1383280] | 95.6 |
| Cc1ccn2nc(-c3ccc(F)cc3)c(-c3ccncc3)c2c1.Cl [GW457859] | 21 |
| C[C@@H]1CNc2c(sc3ccc4nc(-c5ccncc5)ccc4c23)C(=O)N1 | 34 |
| Nc1nccc(-c2ccc3c(N)n[nH]c3c2)n1 [GSK1034945] | 68 |
| COC(=O)c1cccc(NC(=O)NC2CCN(c3ccnc(NCc4ccc(F)cc4)n3)CC2)c1 [GSK1379860] | 9 |
| CC(=O)Nc1nc2cnc(Nc3cc(NC(=O)c4cccc(CC(C)(C)C#N)c4)ccc3C)nc2s1 | 35 |
| O=C1NCCc2[nH]c(-c3ccncc3)cc21 | 28 |
| COc1cccc(CNC(=O)NC2CCN(c3ccnc(Nc4cc(OC)c(OC)c(OC)c4)n3)C2)c1 (stereo not shown) [GSK1379765] | 33 |
| NC(=O)Nc1sc(-c2ccc(F)cc2)cc1C(N)=O [GW789449] | 0 |
| CS(=O)(=O)c1cccc(CNc2nc(Nc3ccc4c(c3)[C@@H]3C[C@@H]4CNC3=O)ncc2C(F)(F)F)c1 | 0 |
| O=c1[nH]cc(-c2ccc(O)cc2)c2sc(-c3ccncc3)cc12 [GSK1033723] | 10 |
| CC(C(=O)NC1CCN(c2ccnc(Nc3ccc(F)cc3)n2)C1)c1ccc(Cl)cc1 (stereo not shown) [GSK1379713] | 6 |

These compounds were tested on PRP4. Settings: concentration: 1 μM,replicates: in singlicate; n = 1.

| Compound | %Inh [%] |
| --- | --- |
| CC(C)c1nc(-c2cccc(NS(=O)(=O)c3ccccc3)c2)c(-c2ccnc(Nc3ccc4c(c3)CN(C)CC4)n2)s1 [GSK1649598] | 8 |
| C[C@@H](Oc1cc(-n2cnc3cc(-c4cnn(C)c4)ccc32)sc1C(N)=O)c1ccccc1Cl [GSK580432] | 81 |
| CCn1c(-c2nonc2N)nc2cncc(CNC3CCNCC3)c21.Cl [SB-747651] | 20 |
| CN1CCN(CCCNc2nccc(-c3c(-c4ccc(F)cc4)nn4cc(C(N)=O)ccc34)n2)CC1 [GW622475] | 0 |
| Cc1ccc(C(=O)Nc2ccc(Oc3ccc4nc(NC(=O)C5CC5)cn4c3)c(F)c2)c(=O)n1-c1ccccc1 | 38 |
| CC(=O)Nc1ccc(-c2cc3ncnc(SCC(=O)O)c3s2)cc1 | 22 |
| Cn1ccc2ncnc(Oc3ccc(NC(=O)Nc4ccnc(C(F)(F)F)c4)c(Cl)c3)c21 | 14 |
| NC(=O)c1ccc(-c2cc3ncnc(SCC(=O)O)c3s2)cc1 | 44 |
| CN(c1ccc2c(c1)nc(NCc1ccc(F)cc1)n2C)c1ccnc(Nc2ccc(CS(C)(=O)=O)cc2)n1.Cl [GW813244] | 0 |
| FC(F)(F)c1cc(Br)cc(Nc2nccc(-c3cnn4ncccc34)n2)c1 [GW810578] | 0 |
| Cn1ccc2ncnc(Oc3ccc(NC(=O)Nc4cccc(C(F)(F)F)c4)c(F)c3)c21 | 14 |
| CCCC(=O)Nc1n[nH]c2ncccc12 [SB-601436] | 8 |
| CN(c1ccccc1CNc1nc(Nc2ccc3c(c2)CC(=O)N3)ncc1C(F)(F)F)S(C)(=O)=O | 0 |
| COC(=O)c1cccc(NC(=O)NC2CCN(c3ccnc(Nc4cc(OC)c(OC)c(OC)c4)n3)C2)c1 (stereo not shown) [GSK1379767] | 44 |
| Cc1n[nH]c2cc(Nc3ccnc(Nc4cccc(CN5CCOCC5)c4)n3)ccc12 [GW682569] | 65 |
| O=C(Nc1cccc(C(F)(F)F)c1)c1cccc(Oc2ccc3nccn3n2)c1 | 8 |
| C[C@@H]1CNc2c(sc3ccc4nc(-c5ccc(O)cc5)ccc4c23)C(=O)N1 | 12 |
| O=C(Nc1n[nH]c2cc(-c3ccco3)ccc12)C1CC1 [SB-737447] | 13 |
| Cn1cc(-c2cccc3c(N)c(C(N)=O)nnc23)cn1 | 1 |

| Compound | %Inh [%] |
| --- | --- |
| OCCn1cc(-c2cnc3nnn(Cc4ccc5ncccc5c4)c3n2)cn1 | 0 |
| Cl.c1ccc(Oc2ccc(Nc3ccnc4cc(-c5ccc(CN6CCNCC6)o5)ccc34)cc2)nc1 [GW567142] | 13 |
| CS(=O)c1ccc(-c2coc3ccc(-c4n[nH]c(=O)o4)cc23)cc1 (stereo not shown) | 14 |
| CS(=O)(=O)Nc1ccc(-c2ccnc3[nH]ccc23)cc1 [GSK993273] | 64 |
| COC(=O)Nc1nc2cc(Oc3ccc(NC(=O)Nc4cc(C(F)(F)F)ccc4Cl)cc3)ccc2[nH]1.Cl [GW697465] | 43 |
| O=C(Nc1ccc(Oc2ccc3nc(NC(=O)C4CC4)cn3n2)c(F)c1)c1cccn(-c2ccccc2)c1=O | 0 |
| CCNCC(Cc1ccccc1)NC(=O)c1cc(Br)c(-c2ccnc3[nH]ccc23)s1.Cl.Cl (stereo not shown) [GSK1383280] | 6 |
| Cc1ccn2nc(-c3ccc(F)cc3)c(-c3ccncc3)c2c1.Cl [GW457859] | 28 |
| C[C@@H]1CNc2c(sc3ccc4nc(-c5ccncc5)ccc4c23)C(=O)N1 | 0 |
| Nc1nccc(-c2ccc3c(N)n[nH]c3c2)n1 [GSK1034945] | 27 |
| COC(=O)c1cccc(NC(=O)NC2CCN(c3ccnc(NCc4ccc(F)cc4)n3)CC2)c1 [GSK1379860] | 30 |
| CC(=O)Nc1nc2cnc(Nc3cc(NC(=O)c4cccc(CC(C)(C)C#N)c4)ccc3C)nc2s1 | 6 |
| O=C1NCCc2[nH]c(-c3ccncc3)cc21 | 43 |
| COc1cccc(CNC(=O)NC2CCN(c3ccnc(Nc4cc(OC)c(OC)c(OC)c4)n3)C2)c1 (stereo not shown) [GSK1379765] | 48 |
| NC(=O)Nc1sc(-c2ccc(F)cc2)cc1C(N)=O [GW789449] | 75 |
| CS(=O)(=O)c1cccc(CNc2nc(Nc3ccc4c(c3)[C@@H]3C[C@@H]4CNC3=O)ncc2C(F)(F)F)c1 | 10 |
| O=c1[nH]cc(-c2ccc(O)cc2)c2sc(-c3ccncc3)cc12 [GSK1033723] | 22 |
| CC(C(=O)NC1CCN(c2ccnc(Nc3ccc(F)cc3)n2)C1)c1ccc(Cl)cc1 (stereo not shown) [GSK1379713] | 0 |
